# Vaccinia Venus = qHTS for Stage-Specific Inhibitors of Vaccinia Orthopoxvirus: Venus Reporter Primary qHTS; AID 720580, 2013; 330,000 compounds, 0.46% hits; Vaccinia virus Venus reporter expression, fluorescence; Potency, µM (highest dose often 36.5 µM), inactives show at the top dose activity change, negative = inhibition, actives largely listed as inhibitors; calls by dose curve; tested in A549 cells; further: potency means the concentration at half of the fitted maximal effect; nearly all actives have a fitted effect of over 30% in size
# Vaccinia mCherry = qHTS for Stage-Specific Inhibitors of Vaccinia Orthopoxvirus: mCherry Reporter Primary qHTS; Vaccinia virus mCherry reporter infection, fluorescence; 310,000 compounds, 0.63% hits; Potency, µM (top dose mostly 36.5 µM), for the others: at the highest dose activity change, negative = inhibition, actives largely listed as inhibitors; calls by dose curve; tested in A549 cells; further: potency means the concentration at half of the fitted maximal effect; nearly all actives have a fitted effect of over 35% in size
# HCV inh = qHTS Assay for Inhibitors of Hepatitis C Virus (HCV). Huh7.5.1 HCVcc-Cre infection, luciferase reporter, 44 h. Potency, µM (highest dose often 41.8 µM), for the others: at the top dose activity change, negative = inhibition, most hits filed as inhibitors. 340,000 compounds, 3.4% hits. AID 651820, 2012; further: potency means the concentration at half of the fitted maximal effect
#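 HCVcc-Cre virus at an moi near 0.5 was added right after compound to cells cultured 4 h from seeding (1,000 cells/well). Luciferase activity was determined 44 h later, 15 min after substrate addition at RT.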
# Sm TGR inh = qHTS Assay for the Inhibitors of Schistosoma Mansoni Peroxiredoxins; purified TGR, DTNB reduction, TNB absorbance 405 nm; Potency, µM (top dose mostly 114 µM), without a hit: at the highest dose activity change, negative = inhibition, most hits filed as inhibitors; 360,000 compounds, 3% hits; further: potency means the concentration at half of the fitted maximal effect; nearly all actives have a fitted effect of over 60% in size
#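 First, TGR (20 nM dispensed) and NADPH were mixed with compound. Second, a 15 min room-temperature incubation followed. Third, further NADPH and then DTNB were added to start the reaction. Finally, TNB absorbance was monitored kinetically.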
# HCMV antiviral = qHTS Assay for inhibitors of the human cytomegalovirus (HCMV) | HFF cells, HCMV-luciferase reporter, 72 h; hits give low values | activity change, negative = inhibition, % at 57.5 µM | 410,000 compounds, 4.5% hits | AID 1259415, 2018; in the data active means activity change below about -60%; inconclusive means no clear call, values can overlap the other calls; inactive means above about -39%
#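 Two compound doses tested in HFFs infected with HCMV-luciferase, MOI 1 PFU/cell, 72 h at 37C. Lysate luminescence read with OneGlo; data normalized against buffer-only and 10uM Salinomycin inhibitor controls.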
# FMDV inh = High Throughput Screening for Foot and Mouth Disease Virus Antivirals; FMDV antiviral cell-based qHTS; Potency, µM (series often up to 57.9 µM), for the others: at the top dose activity change, negative = inhibition, most hits filed as inhibitors; 410,000 compounds, 1.2% hits; calls by dose curve; tested in HEK293T cells; further: read-out not given here; potency means the concentration at half of the fitted maximal effect; nearly all actives have a fitted effect of over 45% in size
# * marks the source's active call; other numbers are inactive results; i = inactive; u = inconclusive; x = no result shown; [ ] = dose if it differs, or a comment. Only some compounds are listed: those with a hit (about 9.3% of all), similar ones and a draw of the others. Unless noted, the call rests on the fitted dose curve; in most records, active means well fitted curve in the direction sought with a large enough effect; inconclusive means small, poorly fitted or top-dose-only effect, or another doubt; inactive means no such curve, though single readings can be large; an effect the other way counts as inactive or inconclusive. On the % scale 0 is the no-effect control and ±100 the full control effect.
SMILES,Vaccinia Venus,Vaccinia mCherry,HCV inh,Sm TGR inh,HCMV antiviral,FMDV inh
NC1=NC[C@H](Cc2ccc(O)cc2)N1CCCCC1CCCCC1,u,8.9µM*,4%[8.37 µM],-3%,-90*,u
NC(=O)c1cn(C2OC(CO)C(O)C2O)c2ncnc(N)c12 (configuration not stated),0.32µM*,0.32µM*,u,-1%,-97*,u
COC(=O)CCC(=O)N(CCN(C(=O)CCC(=O)OC)c1ccccc1)c1ccccc1,-4%,-1%,-1%,5%,-95*,-10%
C[C@H](NC(=O)c1nc[nH]c1C(=O)NCc1ccc(CNC(=O)OC(C)(C)C)cc1)C(=O)OCc1ccccc1,-6%,-3%,29%,x,3,u
CC1CC(Nc2ccccc2)c2ccccc2N1C(=O)c1cccnc1 (configuration not stated),u,u,5.6µM*,-2%,-36,x
O=C(Nc1nccs1)c1cc2c(s1)CCCCC2,u,x,-19%,-14%,-64*,8.9µM*
CC1=C(C(=O)NC2CCCc3c2cnn3-c2ccc(F)cc2F)OCCO1 (configuration not stated),x,x,u,-4%,u,u
Cc1cc(C)cc(NC(=O)CCC(=O)Nc2nnc(C(F)(F)F)s2)c1,x,x,-3%,-5%,16,0%
CC(C)N1CCN(C(=O)c2ccc(NC(=O)c3ccc(Br)o3)cc2)CC1,-5%,-17%,12%,22µM*,-18,-7%
CCOC(=O)N1CCN(S(=O)(=O)c2ccc(C)cc2)CC1,-9%,i,25%,3%,-1,-9%
COc1ccc(C(=O)NCc2ccc(C)cc2)cc1S(=O)(=O)N1CCCc2ccccc21,-27%,u,u,-1%,-72*,40%
COc1ccc(C2c3ccsc3CCN2C(=O)NC(C)(C)C)cc1 (configuration not stated),x,x,22µM*,-2%,-39,-16%
O=C(c1cc(S(=O)(=O)N2CCOCC2)c(Cl)cc1Cl)N1CCCC1,-10%,-17%,7%,4%,4,1%
CCc1cc(Cl)c(OC)c(C(=O)NC[C@@H]2CCCN2CC)c1O,-19%,-4%,5µM*,x,-29,-22%
CC(C)(C)C(=O)N1CCN(c2ccc(NC(=O)c3ccco3)cc2)CC1,-15%,-7%,11%,11%,20,14%
O=C(N/C(=C/c1ccco1)C(=O)N1CCc2ccccc21)c1ccco1,-4%,-14%,-15%,32µM*,6,26%
O=C(Nc1ccn(CCCNCc2ccc3c(c2)OCO3)c(=O)n1)OCc1ccccc1,-17%,i,10µM*,x,-4,16%
COc1ccccc1N1CCN(Cc2cc3c(cc2O)OCO3)CC1,-29%,u,3%,1.8µM*,-15,-15%
CC(=O)N1c2ccc(S(=O)(=O)N3CCCC(C(=O)N4CCCC(C)C4)C3)cc2CC1C (configuration not stated),-19%,i,u,2%,u,-24%
CCC(C)NC(=S)Nc1ccc2nc(N3CCN(CC)CC3)cc(C)c2c1 (configuration not stated),x,x,u,u,-30,1%
CN(C)CC(c1ccccc1)c1ccccc1,-7%,i,14%,0%,-29,-7%
Cc1ccc(C)c(NC(=O)/C(C#N)=C/c2ccc(C(C)C)cc2)c1,-1%,5%,x,3%,-10,-36%
COc1ccc(NC(=S)NCCc2c(C)[nH]c3ccc(OC)cc23)cc1,-13%,-22%,-22%,-1%,-69*,11%
Cc1cccc(N2C(=O)C(Cl)=C(N3CCOCC3)C2=O)c1,-10%,i,17%,40µM*,26,9%
Cc1ccccc1-c1nc(-c2ccc(NC(=O)c3ccc4c(c3)OCO4)cc2)no1,x,x,u,-2%,-79*,11%
